Pol kappa inh-1 = blocks human DNA polymerase kappa activity. purified Pol kappa, fluorescent DNA synthesis assay, 10 min. Potency, µM (series often up to 107 µM), usual class: inhibitors. 0.53% of 400,000 active
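Fluorescent qHTS in 1536-well format: enzyme (10 nM) and compound sat 15 min at room temperature before 50 nM substrate (final) was added. Signal taken at 0 and 10 min; no-enzyme buffer wells were negative controls.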
Pol eta inh-1 = DNA polymerase eta (human) inhibition | Q9Y253 | recombinant Pol eta, fluorescent DNA replication assay | Potency, µM (titrated, usually from 114 µM), hits mostly inhibitors | 1.2% of 390,000 active | AID 588591
Target sequence (Q9Y253 whole entry, looked up): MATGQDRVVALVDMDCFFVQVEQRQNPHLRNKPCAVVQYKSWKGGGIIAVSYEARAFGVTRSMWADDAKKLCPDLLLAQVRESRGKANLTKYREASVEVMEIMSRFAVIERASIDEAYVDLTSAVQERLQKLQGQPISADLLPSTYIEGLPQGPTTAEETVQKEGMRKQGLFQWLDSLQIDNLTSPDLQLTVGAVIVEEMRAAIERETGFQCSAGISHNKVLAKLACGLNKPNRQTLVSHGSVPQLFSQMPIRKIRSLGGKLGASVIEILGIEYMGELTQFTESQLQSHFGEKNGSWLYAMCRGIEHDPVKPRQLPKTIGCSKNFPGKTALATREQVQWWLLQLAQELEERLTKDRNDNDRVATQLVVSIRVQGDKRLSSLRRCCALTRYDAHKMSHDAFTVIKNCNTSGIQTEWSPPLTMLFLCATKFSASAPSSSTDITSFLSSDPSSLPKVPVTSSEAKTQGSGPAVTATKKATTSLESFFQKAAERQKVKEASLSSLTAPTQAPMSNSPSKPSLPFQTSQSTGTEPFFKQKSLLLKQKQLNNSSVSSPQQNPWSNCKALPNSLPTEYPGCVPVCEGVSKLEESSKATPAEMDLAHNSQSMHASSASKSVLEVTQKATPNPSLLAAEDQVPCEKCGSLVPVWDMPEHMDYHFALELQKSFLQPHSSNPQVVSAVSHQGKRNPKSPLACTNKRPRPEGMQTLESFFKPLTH
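Fluorescent replication assay: 50 nM final substrate added after a 15 min room-temperature compound preincubation with 10 nM enzyme. Signal taken at 0 min and again at 10 min.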
Pol beta inh-1 = DNA polymerase beta (human) inhibition; 1.3% of 340,000 active; P06746; Pol beta primer extension/strand displacement, fluorescence kinetic; Potency, µM (titrated, usually from 114 µM), most hits filed as inhibitors; AID 485314
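10 nM enzyme + cpd, 15 min RT; start with substrate 50 nM final; read 0 min and after 10 min RT. Corrected, normalized data; 4-parameter Hill curve fit.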
Pol iota inh = inhibitors of human DNA polymerase iota. AID 588590. Q9UNA4. 1% of 390,000 active. Pol iota fluorescent replication assay, 10 min. Potency, µM (titrated, usually from 115 µM), usual class: inhibitors
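Fluorescent replication assay read twice, at 0 min and 10 min after adding 50 nM (final) substrate. Enzyme (10 nM) and compounds were first incubated 15 min at room temperature; enzyme-free buffer wells were negative controls.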
TDP1 inh = TDP1 (human) enzyme inhibition. Q9NUW8. recombinant TDP1, AlphaScreen DNA substrate cleavage. Potency, µM (highest dose often 130 µM), actives largely listed as inhibitors. 0.28% of 350,000 active; further: nearly all actives have a fitted effect of over 40% in size
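Here, a 5' biotin and 3' phosphotyrosine-FITC DNA oligonucleotide reports Tdp1 activity: intact substrate bridges AlphaScreen beads, while cleavage leaves a 3' phosphate and drops signal. All incubations at room temperature.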
Pol beta inh-2 = Human Pol beta inhibitor hit validation; shares compounds with Pol beta inh-1; Pol beta primer extension/strand displacement, fluorescence kinetic; Potency, µM, usual class: inhibitors; 87% of 250 active; calls by dose curve
Klenow inh = counter-screen for DNA polymerase beta inhibitors: Klenow fragment inhibition; shares compounds with Pol beta inh-1; Klenow exo- polymerase counter-screen, fluorescent DNA substrate; activity change, negative = inhibition, % at 57.1 µM; 250 tested, under 10 active
HIV RT counter = HIV-1 RT inhibition, pol beta selectivity check; HIV-1 RT polymerase activity, counter-screen; 250 tested, under 10 active; shares compounds with Pol beta inh-1; activity % (negative = inhibition, positive = activation), % at 57.1 µM
POLB valid = DNA polymerase beta inhibition, radiolabeled validation; radiolabeled primer extension gel assay, phosphorimager; inhibition, % at 10 µM; AID 540325; 91% of 110 active; shares compounds with Pol beta inh-1;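 active means inhibition at 10 µM of 30% or more; inconclusive means no clear call, values can overlap the other calls; inactive means inhibition at 10 µM under 30%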
PGK validate = TbPGK inhibition, hit validation | TbPGK coupled GAPDH assay, Kinase-Glo luminescence | 79% of 500 active | Potency, µM (top dose mostly 57.5 µM), usual class: inhibitors | shares compounds with Pol kappa inh-1; further: nearly all actives have a fitted effect of over 65% in size
POLI cherry-pick = Inhibitors of human DNA polymerase iota, confirmation. Pol iota primer extension, TAMRA/BHQ fluorescence. AID 720496. Potency, µM, actives largely listed as inhibitors. shares compounds with Pol kappa inh-1. 77% of 1,500 active
Pol kappa inh-2 = Pol kappa (human) inhibition, cherry-pick confirmation. shares compounds with Pol eta inh-1. Potency, µM, actives largely listed as inhibitors. 76% of 920 active. purified Pol-kappa, fluorescent strand-displacement substrate
Pol eta inh-2 = confirmation of human DNA polymerase eta inhibitors; shares compounds with Pol eta inh-1; Pol eta primer extension, TAMRA/BHQ fluorescence, 10 min; AID 720502; Potency, µM, usual class: inhibitors; 64% of 2,600 active
Each line names hits and unclear results; the compound was inactive in the other large screens (follow-up assays come after a bar, where shown). Sampled rows, rich in hits. Any-hit rate of the full collection: about 2.4%. Unless noted, the call rests on the fitted dose curve; in most records, active means well fitted curve in the direction sought with a large enough effect; inconclusive means small, poorly fitted or top-dose-only effect, or another doubt; inactive means no such curve, though single readings can be large; an effect the other way counts as inactive or inconclusive.

COc1cccc(NC(=O)C(OC(=O)CNC(=O)c2ccccc2)c2ccccc2)c1 (stereo not drawn)	none (no result: Pol kappa inh-1, Pol eta inh-1, Pol beta inh-1, Pol iota inh)
CCn1c(SCC(=O)c2ccc(O)c(O)c2)nnc1-c1ccccc1OC	Pol kappa inh-1 20µM, Pol eta inh-1 1.4µM, Pol beta inh-1 10µM, Pol iota inh 10µM | Pol beta inh-2 8.9 | Klenow inh inactive | HIV RT counter inconclusive | PGK validate 7.3µM | POLI cherry-pick inconclusive | Pol kappa inh-2 17 | Pol eta inh-2 30
Cc1c(F)cccc1Cn1cnc2c(cnn2C(C)(C)C)c1=O	none (no result: Pol eta inh-1, Pol beta inh-1, TDP1 inh)
Cc1cc(C)c(NC(=O)c2ccc3c(c2)NC(=O)C(C)S3)c(C)c1 (stereo not drawn)	none (no result: Pol beta inh-1)
C=C(C)C(=O)Nc1ccc2c(c1)OCCOCCOCCO2	Pol kappa inh-1 79µM, Pol eta inh-1 22µM, Pol beta inh-1 10µM, Pol iota inh inconclusive (no result: TDP1 inh) | PGK validate inconclusive | Pol eta inh-2 19
Cc1c2cnn(CC(=O)Nc3c(F)c(F)cc(F)c3F)c(=O)c2c(C)n1Cc1ccccc1F	Pol kappa inh-1 45µM, Pol eta inh-1 40µM, Pol beta inh-1 6.3µM, Pol iota inh 18µM | Pol beta inh-2 6.3 | Klenow inh inactive | HIV RT counter inactive | POLI cherry-pick 30 | Pol eta inh-2 60
COc1cc(NS(=O)(=O)c2ccc(Nc3nc(-c4ccccn4)cs3)cc2)nc(OC)n1	none
O=C(COC(=O)c1ccc(S(=O)(=O)NCc2ccco2)cc1)Nc1ccc(Cl)cn1	Pol kappa inh-1 79µM, Pol eta inh-1 20µM, Pol beta inh-1 16µM, Pol iota inh 22µM (no result: TDP1 inh) | Pol beta inh-2 22 | Klenow inh inactive | HIV RT counter inactive | POLB valid 100 | Pol eta inh-2 76
O=C(NCc1ccco1)c1c2c(nc3ccccc13)CCC2	Pol kappa inh-1 32µM, Pol eta inh-1 3.2µM, Pol beta inh-1 11µM, Pol iota inh 8.9µM (no result: TDP1 inh) | Pol beta inh-2 25 | Klenow inh inactive | HIV RT counter inactive | POLB valid 99 | POLI cherry-pick inconclusive | Pol eta inh-2 85
CCOC(=O)c1sc2ccccc2c1S(=O)(=O)N1CCN(c2cccc(C)c2)C(C)C1 (stereo not drawn)	none
N=C1/C(=C\c2ccc(-c3ccc(C(=O)O)cc3)o2)C(=O)N=C2SC=C(c3ccccc3)N12	Pol kappa inh-1 50µM, Pol eta inh-1 3.5µM, Pol beta inh-1 inconclusive, Pol iota inh inconclusive (no result: TDP1 inh) | POLI cherry-pick 38 | Pol eta inh-2 27
C/C(=N\NC(=O)c1cc(C)nc2ccccc12)c1ccco1	Pol beta inh-1 inconclusive
Cc1c(C#N)c(O)[nH]c(=O)c1N=Nc1ccc(Cl)c(C(=O)O)c1	none (no result: TDP1 inh)
CC(/C=N/NC(=O)c1ccc(CN2c3cccc4cccc(c34)S2(=O)=O)cc1)c1ccccc1 (stereo not drawn)	Pol eta inh-1 inconclusive
C#CCN(Cc1ccc(OC)cc1)S(=O)(=O)C=C	none (no result: Pol eta inh-1, Pol beta inh-1, TDP1 inh)
